The values below come from PubChem BioAssay (NCI).

Compounds without any hit were thinned out: in the full panel of roughly 83,000, 20% have a hit.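 Growth was measured after 48 h exposure to one concentration of compound in 96-well plates. Values under 10 count as active.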 A number with no mark means an inactive call. Calls of active or inactive are those of the source.

The subject of one test is UACC-257 melanoma. Briefly: NCI-60 one-dose screen, 48 h (100 = growth as untreated, 0 = no growth, -100 = all killed). The note with it: 10 µM unless noted.
On to `C=C(C)[C@@H]1CC[C@]2(CNCCO)CC[C@]3(C)[C@H](CC[C@@H]4[C@@]5(C)CCC(N)[C@@](C)(CO)[C@@H]5CC[C@]43C)[C@@H]12` (stereo partly drawn), for which the growth was -87.1% (active).
Same read-out and setting: for `O=S(=O)(NCCNc1cc(-c2c(-c3cccc(O)c3)nc3sccn23)ccn1)c1ccc(Cl)cc1` the value was 95.2%.
The same measure, in the same setting: the figure for `CC(C)(C)Nc1c(-c2c3ccccc3cc3ccccc23)nc2ccccn12` is 75.5%; for `CN(C)CCOC(=O)Nc1ccc(Cl)cc1` it is 101%.
The same measure, in the same setting: the figure for `CCOc1ccc(-c2nc3ccc(-c4nc5ccc(N6CCN(C)CC6)cc5[nH]4)cc3[nH]2)cc1OCC` is 6.87% (active).
On to `N[C@H]1CCC[C@@H]1NCCCCN1C(=O)c2cccc3cccc(c23)C1=O`, for which the growth was 104%.
Regarding `COc1ccc(/C=C(\C#N)n2nnc3cc(F)c(F)cc32)c(OC)c1OC`, the growth was 64.4%.
Same read-out and setting: for `COc1cc2ccccc2cc1C(=O)NC(=S)Nc1ccc(-c2nc3ccccc3[nH]2)cc1` the value was 98%.
On the same count and under the same terms, for `Cc1ccc(/C=C(\C#N)n2nnc3cc(Cl)c(Cl)cc32)cc1` the value was 50.3%; for `CC(C)(O)c1cccc(F)c1`, 108%.
On the same count and under the same terms, the figure for `O=C1Nc2ccc(Cl)cc2/C1=N/N=C/c1c[nH]c2ccccc12` is 98.8%; for `N#Cc1c(-c2ccccc2)nc(SCC2CO2)nc1N1CCOCC1` (stereo not drawn) it is 69.2%; for `COc1cc2c(cc1OC)-c1ccc3cc4c(cc3c1N(CCCN(C)C)C2)OCO4` it is 34.6%.
For `C=C1C(=O)O[C@H]2[C@H]1CC/C(Cn1cc(CNCCc3c[nH]c4ccc(Cl)cc34)nn1)=C\CC[C@@]1(C)O[C@@H]21`, the growth was 53.4%.
With `C#CC[C@H](N)C(=O)O`, the growth was 101% [20 µM].
Still for that read-out and setting: for `O=C(Oc1ccc([N+](=O)[O-])cc1)c1ccc(CBr)cc1` the value was 92.6%; for `OC(CBr)c1ccnc2ccccc12` (stereo not drawn), 99.6%; for `CCCNCC(=O)Nc1ccc(C(=O)OC(C)(C)CC)cc1`, 105%.
The same measure, in the same setting: the figure for `CC(=O)c1cc2c(o1)C(=O)c1ccccc1C2=O` is -88.5% (active); for `CS(=O)(=O)c1ccc(-c2[nH]c3ccc(F)cc3c2/C=N/NC(N)=S)cc1` it is 63.3%.
Still for that read-out and setting: the figure for `CC(C)c1ccc(C(=O)OC(=O)c2ccc(C(C)C)cc2)cc1` is 105%.
Take `N=C(N)c1ccc(-c2ccc(-c3ccc(Cl)c(Cl)c3)o2)nc1`: the growth was 107%.
As for `N#C/C=C(\c1ccc([N+](=O)[O-])cc1)n1nnc2cc(Cl)c(Cl)cc21`, the growth is 45.6%.
For `CS(=O)(=O)c1ccc(-c2nc3cc(Cl)ccc3n2CC(=O)NO)cc1`, the growth is 102%.
Same read-out and setting: for `CC(=O)Nc1cccc(C2=CC(c3ccc(C)cc3)n3ncnc3N2)c1` (stereo not drawn) the value was 112%; for `CCn1c(Sc2nnc(NC(=O)CCN3CCCC3)s2)nc2c1c(=O)n(C)c(=O)n2C`, 102%; for `N#Cc1c(NC(=O)c2cccc(C(F)(F)F)c2)sc2c1CCC(=O)C2`, -3.73% (active).
Same read-out and setting: for `CC(C)(C)c1ccc(C(=O)Nc2sc3c(c2C(N)=O)CCC(=O)C3)cc1` the value was -30.4% (active); for `CCOC(=O)c1c(C)nc2c(c1N)/C(=C/c1cc(OC)c(OC)c(OC)c1)C(=O)N2c1ccc(OC)cc1`, 73.6%.
On the same count and under the same terms, the figure for `Nc1nc(Nc2ccc(Cl)cc2)nn1S(=O)(=O)c1ccc(-c2ccc(F)cc2)cc1` is 107%.
In the case of `CCNCCNc1cc(-c2ccc(C(F)(F)F)cc2)c(C#N)c2nc3cc(Cl)c(Cl)cc3n12`, the growth was -85.4% (active).
As to `C=CCN1C(=O)[C@]2(SC1=S)[C@H](c1cccc(Cl)c1)CN(C)[C@]21C(=O)NC2C=CC(Cl)=C[C@H]21` (stereo partly drawn), the growth was 26.5%.
Same read-out and setting: the figure for `O=C(/C=C/C12c3ccccc3C(c3ccccc31)C1C(=O)N(c3ccccc3)C(=O)C12)c1ccccc1` (stereo not drawn) is 33.6%; for `O=S(=O)(Nc1ccsc1-c1nc(-c2ccccc2)no1)c1cc(Cl)cc(Cl)c1` it is 85.8%; for `CNC1(C#N)CCN(Cc2ccccc2)CC1` it is 101%.
Same read-out and setting: the figure for `COc1cc2cc(Oc3ccc(NC(=O)Nc4cc(C(F)(F)F)cc(C(F)(F)F)c4)cc3)c(C)nc2cc1OCCN1CCCCC1` is -47.4% (active).
Still for that read-out and setting: for `CC(C)n1nc(C#Cc2cccc3cc(-c4cccc(C(F)(F)F)c4)ncc23)c2c(N)ncnc21` the value was 82.7%; for `N[C@@H]1CCC[C@H]1NCCCCN1C(=O)c2cccc3cccc(c23)C1=O`, 100%.
For the compound `CCN(CC)CCOC(=O)N1c2ccccc2Sc2ccccc21`, the growth was 102%.

The test system of the next test is M14 melanoma. The description is as above. To be noted: 10 µM unless noted.
For `C=C(C)[C@@H]1CC[C@]2(CNCCO)CC[C@]3(C)[C@H](CC[C@@H]4[C@@]5(C)CCC(N)[C@@](C)(CO)[C@@H]5CC[C@]43C)[C@@H]12` (stereo partly drawn), the growth is -77% (active).
Same read-out and setting: for `O=S(=O)(NCCNc1cc(-c2c(-c3cccc(O)c3)nc3sccn23)ccn1)c1ccc(Cl)cc1` the value was 68.2%; for `CC(C)(C)Nc1c(-c2c3ccccc3cc3ccccc23)nc2ccccn12`, 70.3%; for `CN(C)CCOC(=O)Nc1ccc(Cl)cc1`, 90.5%.
For `CCOc1ccc(-c2nc3ccc(-c4nc5ccc(N6CCN(C)CC6)cc5[nH]4)cc3[nH]2)cc1OCC`, the growth is 10%.
On the same count and under the same terms, for `N[C@H]1CCC[C@@H]1NCCCCN1C(=O)c2cccc3cccc(c23)C1=O` the value was 53.1%; for `COc1ccc(/C=C(\C#N)n2nnc3cc(F)c(F)cc32)c(OC)c1OC`, 72.7%.
Same read-out and setting: the figure for `COc1cc2ccccc2cc1C(=O)NC(=S)Nc1ccc(-c2nc3ccccc3[nH]2)cc1` is 79.3%; for `Cc1ccc(/C=C(\C#N)n2nnc3cc(Cl)c(Cl)cc32)cc1` it is -23% (active); for `CC(C)(O)c1cccc(F)c1` it is 95.6%.
Regarding `O=C1Nc2ccc(Cl)cc2/C1=N/N=C/c1c[nH]c2ccccc12`, the growth is 72%.
Still for that read-out and setting: for `N#Cc1c(-c2ccccc2)nc(SCC2CO2)nc1N1CCOCC1` (stereo not drawn) the value was 84%.
Same read-out and setting: the figure for `COc1cc2c(cc1OC)-c1ccc3cc4c(cc3c1N(CCCN(C)C)C2)OCO4` is 33.2%; for `C=C1C(=O)O[C@H]2[C@H]1CC/C(Cn1cc(CNCCc3c[nH]c4ccc(Cl)cc34)nn1)=C\CC[C@@]1(C)O[C@@H]21` it is 66.1%; for `C#CC[C@H](N)C(=O)O` it is 100% [20 µM].
On the same count and under the same terms, the figure for `O=C(Oc1ccc([N+](=O)[O-])cc1)c1ccc(CBr)cc1` is 105%; for `OC(CBr)c1ccnc2ccccc12` (stereo not drawn) it is 98%; for `CCCNCC(=O)Nc1ccc(C(=O)OC(C)(C)CC)cc1` it is 96.8%.
Take `CC(=O)c1cc2c(o1)C(=O)c1ccccc1C2=O`: the growth was -88.4% (active).
For `CS(=O)(=O)c1ccc(-c2[nH]c3ccc(F)cc3c2/C=N/NC(N)=S)cc1`, the growth is 11.6%.
Same read-out and setting: the figure for `CC(C)c1ccc(C(=O)OC(=O)c2ccc(C(C)C)cc2)cc1` is 94.5%; for `N=C(N)c1ccc(-c2ccc(-c3ccc(Cl)c(Cl)c3)o2)nc1` it is -51.8% (active); for `N#C/C=C(\c1ccc([N+](=O)[O-])cc1)n1nnc2cc(Cl)c(Cl)cc21` it is 21.1%.
For the compound `CS(=O)(=O)c1ccc(-c2nc3cc(Cl)ccc3n2CC(=O)NO)cc1`, the growth is 93.6%.
Still for that read-out and setting: the figure for `CC(=O)Nc1cccc(C2=CC(c3ccc(C)cc3)n3ncnc3N2)c1` (stereo not drawn) is 112%.
The same measure, in the same setting: the figure for `CCn1c(Sc2nnc(NC(=O)CCN3CCCC3)s2)nc2c1c(=O)n(C)c(=O)n2C` is 107%; for `N#Cc1c(NC(=O)c2cccc(C(F)(F)F)c2)sc2c1CCC(=O)C2` it is -68.2% (active).
Same read-out and setting: for `CC(C)(C)c1ccc(C(=O)Nc2sc3c(c2C(N)=O)CCC(=O)C3)cc1` the value was -49.2% (active).
As for `CCOC(=O)c1c(C)nc2c(c1N)/C(=C/c1cc(OC)c(OC)c(OC)c1)C(=O)N2c1ccc(OC)cc1`, the growth was 43.6%.
The same measure, in the same setting: the figure for `Nc1nc(Nc2ccc(Cl)cc2)nn1S(=O)(=O)c1ccc(-c2ccc(F)cc2)cc1` is 89.8%.
Take `CCNCCNc1cc(-c2ccc(C(F)(F)F)cc2)c(C#N)c2nc3cc(Cl)c(Cl)cc3n12`: the growth was -81.5% (active).
The same measure, in the same setting: for `C=CCN1C(=O)[C@]2(SC1=S)[C@H](c1cccc(Cl)c1)CN(C)[C@]21C(=O)NC2C=CC(Cl)=C[C@H]21` (stereo partly drawn) the value was 29.9%; for `O=C(/C=C/C12c3ccccc3C(c3ccccc31)C1C(=O)N(c3ccccc3)C(=O)C12)c1ccccc1` (stereo not drawn), 14.7%; for `O=S(=O)(Nc1ccsc1-c1nc(-c2ccccc2)no1)c1cc(Cl)cc(Cl)c1`, 92.1%.
Consider `CNC1(C#N)CCN(Cc2ccccc2)CC1`, for which the growth is 94%.
Same read-out and setting: the figure for `COc1cc2cc(Oc3ccc(NC(=O)Nc4cc(C(F)(F)F)cc(C(F)(F)F)c4)cc3)c(C)nc2cc1OCCN1CCCCC1` is -79.6% (active); for `CC(C)n1nc(C#Cc2cccc3cc(-c4cccc(C(F)(F)F)c4)ncc23)c2c(N)ncnc21` it is 56.2%; for `N[C@@H]1CCC[C@H]1NCCCCN1C(=O)c2cccc3cccc(c23)C1=O` it is 64%.
Still for that read-out and setting: for `CCN(CC)CCOC(=O)N1c2ccccc2Sc2ccccc21` the value was 93.4%.
